Assay outcomes from PubChem BioAssay.
The list is not random: actives were taken first. Their share in the collection is about 7.9%.
HT1080 IDH1KD tx = kills HT-1080 cells with IDH1 knockdown; HT-1080 IDH1 knockdown viability, ATP luminescence, 48 h; Potency, µM (highest dose often 46.1 µM), for the others: at the top dose activity, negative = toxicity, hits mostly cytotoxic; actives 2% (n = 360,000); AID 686971;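 note: 0% = DMSO wells and -100% = cell-free medium wells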
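Using the IDH1-knockdown HT-1080 line run in the same batch and compound series as the NT line, viability after 48 h at 37 °C was determined by CellTiter-Glo luminescence and expressed as % activity.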
KB-V1 MDR tox = KB-V1 MDR subline cytotoxicity; Potency, µM (doses to about 46.1 µM), usual class: cytotoxic; KB-V1 MDR cells viability, CellTiter-Glo, 72 h; actives 3.4% (n = 400,000); note: % is set by controls: 0 for no effect and ±100 for the full control effect; nearly all actives have a fitted effect of over 60% in size
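Cells of the MDR subline KB-V1 are plated, dosed with compound at multiple concentrations, and incubated 72 h at 37 degrees C; CellTiter-Glo is then added and luminescence read after 10 min.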
MCF10A rereplic = induces DNA re-replication in MCF 10a normal breast cells | MCF 10A DNA re-replication, Hoechst nuclear intensity, 48 h | Potency, µM (doses to about 46.1 µM), for the others: at the top dose activity, positive = re-replication, hits mostly activators | actives 2.9% (n = 350,000) | AID 624296; note: % of control where 0% means no effect; nearly all actives have a fitted effect of over 50% in size
HT1080NT lethal = kills 2HG-producing HT-1080-NT fibrosarcoma cells. actives 1.6% (n = 360,000). Potency, µM (titrated, usually from 46.1 µM), for the others: top-dose activity, negative = less viability, usual class: cytotoxic. HT-1080-NT fibrosarcoma viability, CellTiter-Glo ATP luminescence, 48 h. AID 686970;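 note: NT is the 2HG producing partner of a matched IDH1 knockdown line; 0% = DMSO-treated cells and -100% = media-only wells without cells; nearly all actives have a fitted effect of over 55% in size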
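A 48-hour cytotoxicity screen used HT-1080-NT cells plated 2 hours before compound delivery. ATP-based CellTiter-Glo luminescence measured viability, normalized to DMSO and no-cell controls.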
KB-3-1 tox = KB-3-1 parental cell cytotoxicity; KB-3-1 viability, CellTiter-Glo ATP luminescence, 72 h; Potency, µM (titrated, usually from 46.1 µM), hits mostly cytotoxic; actives 1.4% (n = 400,000); AID 1347075; note: % is set by controls: 0 for no effect and ±100 for the full control effect; nearly all actives have a fitted effect of over 60% in size
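Cytotoxicity measured as CellTiter-Glo luminescence after 72 h at 37 C. Compound titrations were pinned onto drug-naive KB-3-1 parental adenocarcinoma cells grown in DMEM with 10% FBS, and normalized data fitted to concentration-response curves.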
SW480 rerep = induces DNA re-replication in SW480 colon adenocarcinoma cells. SW480 DNA re-replication, Hoechst DNA content imaging, 48 h. Potency, µM (series often up to 46.1 µM), inactives show at the top dose re-replication activation, usual class: activators. actives 1.8% (n = 340,000). AID 624297; note: % of control where 0% means no effect; nearly all actives have a fitted effect of over 55% in size
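Per well, 250 cells were exposed to pinned compound for 48 hr. Nuclear DNA was visualised with Hoechst (40 min, 37 C) and total object intensity recorded by fluorescence scanning.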
Starred values were filed as active, the others as inactive; [ ] = remark or other dose. Calls come from the whole dose curve; as a rule, active = well fitted curve in the direction sought with a large enough effect; inconclusive = small, poorly fitted or top-dose-only effect, or another doubt; inactive = no such curve, though single readings can be large; an effect the other way counts as inactive or inconclusive. Potency is the fitted concentration of half-maximal effect.

Results for COc1ccc(CNC(=O)C(C)n2ccc3cc(S(=O)(=O)N4CCCC4)ccc32)cc1OC (stereo not given) ?
KB-V1 MDR tox: inactive; KB-3-1 tox: inactive

How did COc1ccc(/C=C/c2nc(-c3ccccc3O)n(-c3ccccc3)n2)cc1OC do in these assays?
KB-V1 MDR tox: inactive; KB-3-1 tox: inactive

How did COc1cccc(CNC(=O)[C@@H]2CCCN2C(=O)[C@H]2CCCCN2)c1 do in these assays?
HT1080 IDH1KD tx: 11%; KB-V1 MDR tox: inactive; HT1080NT lethal: 6%; KB-3-1 tox: inactive

How did Cc1ccc(-n2nnnc2C(Cl)(Cl)c2nnnn2-c2ccc(C)cc2)cc1 do in these assays?
HT1080 IDH1KD tx: 5.6µM*; KB-V1 MDR tox: inconclusive; MCF10A rereplic: 16%; HT1080NT lethal: inconclusive; KB-3-1 tox: inactive; SW480 rerep: 2%

What do the screens show for `O=C(NNC1=C(C(=O)C(F)(F)F)CCC1)c1ccccc1Cl`?
HT1080 IDH1KD tx: inconclusive; KB-V1 MDR tox: inconclusive; MCF10A rereplic: inconclusive; HT1080NT lethal: 15µM*; KB-3-1 tox: inconclusive; SW480 rerep: inconclusive

Results for Cc1cccc(N2CCN(C(=O)c3cn(C)c4ccc(S(=O)(=O)N(C)C)cc4c3=O)CC2C)c1 (stereo not given) ?
KB-V1 MDR tox: inactive; KB-3-1 tox: inactive

How did CC(C)c1ccc(NC(=O)C2(C)Cc3ccccc3C(=O)O2)cc1 (stereo not given) do in these assays?
KB-V1 MDR tox: inconclusive; KB-3-1 tox: inactive

Results for Cc1ccc(NS(=O)(=O)c2ccc3c(c2)CCC(=O)N3)cc1Cl ?
KB-V1 MDR tox: inactive; KB-3-1 tox: inactive

Results for CC(C)NC(=O)c1sc2nc3c(c(-c4cccs4)c2c1N)CN(C)CC3 ?
HT1080 IDH1KD tx: 3%; KB-V1 MDR tox: inactive; MCF10A rereplic: 3%; HT1080NT lethal: 2%; KB-3-1 tox: inactive; SW480 rerep: -2%

How did COc1ccc(-c2c3c(nc4sc5c(=O)[nH]c(C)nc5c24)CCC3)cc1 do in these assays?
HT1080 IDH1KD tx: -10%; KB-V1 MDR tox: inactive; MCF10A rereplic: inconclusive; HT1080NT lethal: -9%; KB-3-1 tox: inactive; SW480 rerep: 20%

How did COc1ccc(S(=O)(=O)N2CCOCC2)cc1NC(=O)CCCSc1ccccc1 do in these assays?
HT1080 IDH1KD tx: 9%; KB-V1 MDR tox: inactive; HT1080NT lethal: 8%; KB-3-1 tox: inactive

How did CCCNC(=O)c1ccc2c(=O)c(O)c(-c3cccc(Br)c3)[nH]c2c1 do in these assays?
HT1080 IDH1KD tx: inconclusive; KB-V1 MDR tox: inactive; MCF10A rereplic: -34%; HT1080NT lethal: -15%; KB-3-1 tox: 12µM*; SW480 rerep: -19%[9.22 µM]

How did CC(C)CC(=O)Nc1ccc(C(=O)NNC(=S)NC(=O)C2CCCCC2)cc1 do in these assays?
HT1080 IDH1KD tx: inconclusive; KB-V1 MDR tox: 10µM*; MCF10A rereplic: -5%; HT1080NT lethal: 7.9µM*; KB-3-1 tox: inactive; SW480 rerep: 0%

Results for Cc1noc2ncnc(Sc3c(Cl)cccc3Cl)c12 ?
HT1080 IDH1KD tx: inconclusive; KB-V1 MDR tox: inconclusive; MCF10A rereplic: 4.5µM*; HT1080NT lethal: inconclusive; KB-3-1 tox: inconclusive; SW480 rerep: inconclusive

What do the screens show for `Cc1sc2nc(-c3cccnc3)nc(Cl)c2c1-c1ccccc1`?
HT1080 IDH1KD tx: 10%; KB-V1 MDR tox: 13µM*; MCF10A rereplic: 21µM*; HT1080NT lethal: 11%; KB-3-1 tox: inactive; SW480 rerep: 0%

What do the screens show for `Cn1c(=O)c([N+](=O)[O-])c(-n2ccnc2)c2ccccc21`?
HT1080 IDH1KD tx: 26µM*; KB-V1 MDR tox: inactive; MCF10A rereplic: inconclusive; HT1080NT lethal: 16µM*; KB-3-1 tox: inconclusive; SW480 rerep: inconclusive

What do the screens show for `CC1CCCCC1NS(=O)(=O)CCNC(=O)c1ccccc1` (stereo not given)?
HT1080 IDH1KD tx: -3%; KB-V1 MDR tox: 21µM*; MCF10A rereplic: -9%; HT1080NT lethal: -4%; KB-3-1 tox: inactive; SW480 rerep: -3%

What do the screens show for `CCOC(=O)[C@]12CCCC=C1N(Cc1ccc3c(c1)OCO3)C(=O)[C@H](CC(=O)NCCc1ccccc1OC)C2`?
HT1080 IDH1KD tx: -28%; KB-V1 MDR tox: 23µM*; HT1080NT lethal: inconclusive; KB-3-1 tox: inconclusive

What do the screens show for `Cc1cccc(Nc2nc(N)nc(CCl)n2)c1C`?
HT1080 IDH1KD tx: 1.8µM*; KB-V1 MDR tox: inconclusive; MCF10A rereplic: inconclusive; HT1080NT lethal: 1.6µM*; KB-3-1 tox: inconclusive; SW480 rerep: inconclusive

Results for O=C(Nc1ccc2oc(-c3ccccc3Cl)nc2c1)c1cncc(Br)c1 ?
HT1080 IDH1KD tx: -9%; KB-V1 MDR tox: 5.2µM*; MCF10A rereplic: 16µM*; HT1080NT lethal: inconclusive; KB-3-1 tox: inconclusive; SW480 rerep: inconclusive

What do the screens show for `Cc1cccc(C)c1NC(=O)CSc1nc(C)c(CC(=O)c2ccc(Br)cc2)c(C)c1C#N`?
HT1080 IDH1KD tx: 14%; KB-V1 MDR tox: inconclusive; MCF10A rereplic: 16µM*; HT1080NT lethal: 34%; KB-3-1 tox: inconclusive; SW480 rerep: 10%

Results for CCN(CC)CCNC(=O)C1CCN(c2nn3cc(-c4ccc(F)cc4)nc3s2)CC1 ?
KB-V1 MDR tox: inactive; KB-3-1 tox: inconclusive

What do the screens show for `COC(=O)[C@@]12C[C@@H](CC(=O)NCc3ccc(OC)c(OC)c3)C(=O)N(CCc3ccc(OC)c(OC)c3)C1=CCC(C)(C)C2`?
HT1080 IDH1KD tx: 3%; KB-V1 MDR tox: inconclusive; HT1080NT lethal: -24%; KB-3-1 tox: inactive

Results for COc1cc(NC(=O)CN2CCCN(Cc3cccc(F)c3)S2(=O)=O)cc(OC)c1 ?
KB-V1 MDR tox: inactive; KB-3-1 tox: inactive

Results for CCc1nn(C(C)C(=O)N2CC(C)CC(C)C2)c(=O)c2cc3occc3n12 (stereo not given) ?
HT1080 IDH1KD tx: 8%; KB-V1 MDR tox: inactive; MCF10A rereplic: -12%; HT1080NT lethal: 7%; KB-3-1 tox: inactive; SW480 rerep: -4%

Results for Cc1cc(C)c2c(=O)cc(C(=O)Nc3c(C)n(C)n(-c4ccccc4)c3=O)oc2c1 ?
KB-V1 MDR tox: inactive; KB-3-1 tox: inactive

What do the screens show for `COc1cccc(OCCn2c(-c3ccc(Cl)cc3)nc3ccccc3c2=O)c1`?
KB-V1 MDR tox: inactive; KB-3-1 tox: inactive
